For experiment [1], the system named is PIM1. Conditions: n = 1.
The test system of experiment [2] is PIM2. Conditions: concentration: 1 μM, replicates: in singlicate; n = 1.
For experiment [3], the system named is PIM3. Conditions: n = 1.
Experiment [4] relates to PIP5K1A. The settings on record: concentration: 1 μM, replicates: in singlicate; n = 1.
The subject of experiment [5] is PIP5K1C. The settings on record: n = 1.
For experiment [6], the system named is PIP5K2B. The settings on record: n = 1.
Experiment [7] deals with T1, PIP5K2C.
T1 construct: gene PIP4K2C
The settings on record: n = 1.

For experiment [8], the system named is T2, PKAC-alpha.
T2 construct: gene PRKACA
The settings on record: n = 1.

The subject of experiment [9] is T3, PKAC-beta.
T3 construct: gene PRKACB
Conditions: n = 1.

The test system of experiment [10] is PKMYT1. Conditions: n = 1.
Experiment [11] deals with PKN1. Conditions: n = 1.
The subject of experiment [12] is PKN2. The settings on record: concentration: 1 μM, replicates: in singlicate; n = 1.
The test system of experiment [13] is PLK1. The settings on record: n = 1.
Experiment [14] concerns PLK2. The settings on record: concentration: 1 μM, replicates: in singlicate; n = 1.
The subject of experiment [15] is PLK3. The settings on record: concentration: 1 μM, replicates: in singlicate; n = 1.
Experiment [16] concerns PLK4. The settings on record: n = 1.
Experiment [17] concerns PRKCD. The settings on record: concentration: 1 μM, replicates: in singlicate; n = 1.
For experiment [18], the system named is PRKCE. Conditions: n = 1.
Experiment [19] has as its system PRKCH. The settings on record: n = 1.
Experiment [20] relates to PRKCI. Conditions: n = 1.
The mark [21] stands for this setting: concentration: 1 μM, replicates: in singlicate.
The mark [22] stands for this setting: concentration: 1 μM,replicates: in singlicate, 1 µM.

This is an account of results in publication PMC5540273 (PLoS ONE, 2017).

“And” between values parts separate entries of the source, which are not always exact repeats. Equal entries are not always repeated. Where two headings read alike, the source gives them in different places.
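Also: KINOMEscan kinase panel screen.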

For the compound `O=S(=O)(c1ccc(-c2ccnc3[nH]ccc23)cc1)N1CCCC1` [GSK846226], the “%Inh” value was determined as 13% in experiment [1] (setting [21]); 0% in experiment [2]; 8% in experiment [3] (setting [21]); 37% in experiment [4]; 19% in experiment [5] (setting [21]); 0% in experiment [6] (setting [21]). Also, the “%Inh” value stood at 0% in experiment [7] (setting [21]); 81% in experiment [8] (setting [21]); 71% in experiment [9] (setting [21]); 0% in [10] (setting [21]); 40% in experiment [11] (setting [21]); 0% in experiment [12]. Moreover, the “%Inh” value is 0% in [13] (setting [21]); 4% in [14]; 0% in experiment [15]; 0% in experiment [16] (setting [21]); 0% in [17]; 2% in experiment [18] (setting [21]). In addition, the results for the “%Inh” value in experiment [19] (setting [21]) and in [20] (setting [21]) were 0% and 20%, respectively.
With `CSc1nn2c(=O)cc(N3CCOCC3)nc2n1Cc1cccc(C(F)(F)F)c1C` [GSK2363608], the “%Inh” value was 0% and 34% in experiment [1] (setting [22]); 0% in [2]; 0% and 27% in [3] (setting [22]); 0% in experiment [4]; 30% and 0% in experiment [5] (setting [22]); 1% and 4% in experiment [6] (setting [22]). Also, the “%Inh” value in experiment [7] (setting [22]) was 6% and 8%; in experiment [8] (setting [22]) it was 50% and 0%; in [9] (setting [22]), 64% and 0%; in experiment [10] (setting [22]) it was 13% and 19%; in experiment [11] (setting [22]), 14% and 0%; in experiment [12], 0%. The “%Inh” value is 25% and 8% in experiment [13] (setting [22]); 0% in [14]; 0% in [15]; 11% and 0% in experiment [16] (setting [22]); 0% in experiment [17]; 18% and 0% in experiment [18] (setting [22]). The “%Inh” value is 20% and 0% in experiment [19] (setting [22]); 13% and 18% in experiment [20] (setting [22]).
Regarding `CS(=O)(=O)c1ccc(-c2c(-c3ncn[nH]3)sc(N3CCOCC3)c2C#N)cc1`, the “%Inh” value stood at 0% in experiment [1] (setting [21]); 0% in [2]; 0% in experiment [3] (setting [21]); 0% in experiment [4]; 0% in experiment [5] (setting [21]); 14% in experiment [6] (setting [21]). The “%Inh” value is recorded as 0% in experiment [7] (setting [21]); 0% in experiment [8] (setting [21]); 7% in [9] (setting [21]); 0% in experiment [10] (setting [21]); 17% in experiment [11] (setting [21]); 0% in [12]. Besides, the “%Inh” value in [13] (setting [21]) is reported as 8%; in experiment [14] it was 8%; in [15], 16%; in experiment [16] (setting [21]), 28%; in [17] it was 41%; in experiment [18] (setting [21]), 42%. For the same compound, the figures for the “%Inh” value in [19] (setting [21]) and in experiment [20] (setting [21]) were 5% and 24%, respectively.
As to `COc1ccccc1CNC(=O)c1cc(C(=O)c2ccccc2C)c[nH]1` [GSK364507], the “%Inh” value is 0% in experiment [1] (setting [21]); 0% in experiment [2]; 0% in [3] (setting [21]); 0% in experiment [4]; 26% in experiment [5] (setting [21]); 8% in experiment [6] (setting [21]). In addition, the “%Inh” value in [7] (setting [21]) was found to be 25%; in experiment [8] (setting [21]), 0%; in experiment [9] (setting [21]) it was 0%; in experiment [10] (setting [21]), 0%; in experiment [11] (setting [21]) it was 0%; in experiment [12] it was 0%. Further, the “%Inh” value was 0% in experiment [13] (setting [21]); 0% in experiment [14]; 0% in experiment [15]; 100% in experiment [16] (setting [21]); 0% in experiment [17]; 1% in experiment [18] (setting [21]). The “%Inh” value in experiment [19] (setting [21]) stood at 6%; in experiment [20] (setting [21]) it was 3%.
Consider `COc1cc(Nc2nccc(N3CCC(NC(=O)Nc4cc(C)ccc4C)C3)n2)cc(OC)c1OC` (centres unmarked) [GSK1379762], for which the “%Inh” value in experiment [1] (setting [21]) turned out to be 0%; in experiment [2] it was 0%; in experiment [3] (setting [21]), 0%; in experiment [4] it was 0%; in [5] (setting [21]), 21%; in [6] (setting [21]), 16%. For the same compound, the “%Inh” value in experiment [7] (setting [21]) is reported as 70%; in experiment [8] (setting [21]), 5%; in [9] (setting [21]), 0%; in experiment [10] (setting [21]), 0%; in experiment [11] (setting [21]), 41%; in experiment [12] it was 0%. Also, the “%Inh” value in experiment [13] (setting [21]) came out at 0%; in experiment [14] it was 0%; in experiment [15], 0%; in experiment [16] (setting [21]), 28%; in experiment [17] it was 0%; in experiment [18] (setting [21]), 0%. For the same compound, the “%Inh” value is reported as 7% in experiment [19] (setting [21]) and 33% in experiment [20] (setting [21]).
Regarding `Cc1cccc(-c2nc(Nc3cccc(C(N)=O)c3)c3ccccc3n2)n1` [GW876019], the “%Inh” value in experiment [1] (setting [21]) stood at 3%; in experiment [2], 9%; in experiment [3] (setting [21]) it was 4%; in experiment [4] it was 12%; in [5] (setting [21]), 50%; in experiment [6] (setting [21]) it was 0%. Further, the “%Inh” value in experiment [7] (setting [21]) is recorded as 50%; in experiment [8] (setting [21]), 0%; in experiment [9] (setting [21]) it was 36%; in [10] (setting [21]) it was 32%; in experiment [11] (setting [21]), 0%; in experiment [12] it was 0%. Also, the “%Inh” value in experiment [13] (setting [21]) is listed as 0%; in experiment [14], 0%; in experiment [15], 4%; in experiment [16] (setting [21]), 0%; in experiment [17] it was 7%; in experiment [18] (setting [21]), 0%. Moreover, the entries for the “%Inh” value in experiment [19] (setting [21]) and in experiment [20] (setting [21]) were 0% and 24%, respectively.
Take `CCn1c(-c2cccnc2O)nc2cnccc21` [SB-736715]: the “%Inh” value in [1] (setting [21]), in [2], in [3] (setting [21]), in experiment [4], in [5] (setting [21]) and in experiment [6] (setting [21]) was 0% throughout. Also, the “%Inh” value worked out at 19% in [7] (setting [21]); 4% in [8] (setting [21]); 0% in experiment [9] (setting [21]); 0% in experiment [10] (setting [21]); 0% in experiment [11] (setting [21]); 0% in experiment [12]. Also, the “%Inh” value is given as 0% in [13] (setting [21]); 0% in experiment [14]; 0% in experiment [15]; 0% in experiment [16] (setting [21]); 2% in experiment [17]; 3% in [18] (setting [21]). Further, the “%Inh” value in [19] (setting [21]) and in experiment [20] (setting [21]) was 0% throughout.
Regarding `Cc1cc(NCC(c2ccccc2)c2ccccc2)nc(NCc2ccc(C(F)(F)F)cc2)n1` [GW497681], the “%Inh” value in experiment [1] (setting [21]) came to 12%; in experiment [2], 0%; in experiment [3] (setting [21]) it was 0%; in [4] it was 0%; in experiment [5] (setting [21]) it was 53%; in experiment [6] (setting [21]), 8%. Moreover, the “%Inh” value in experiment [7] (setting [21]), in experiment [8] (setting [21]), in experiment [9] (setting [21]), in [10] (setting [21]), in [11] (setting [21]) and in [12] was 0% in each case. For the same compound, the “%Inh” value was 0% in experiment [13] (setting [21]); 0% in [14]; 0% in [15]; 3% in experiment [16] (setting [21]); 0% in experiment [17]; 0% in experiment [18] (setting [21]). For the same compound, the “%Inh” value in experiment [19] (setting [21]) stood at 0%; in experiment [20] (setting [21]), 2%.
Consider `COc1ccc(C2=C(Nc3cccc(C(=O)O)c3)C(=O)NC2=O)cc1` [SB-390765], for which the “%Inh” value in experiment [1] (setting [21]) is on record as 5%; in experiment [2], 6%; in [3] (setting [21]), 11%; in experiment [4] it was 13%; in experiment [5] (setting [21]), 4%; in [6] (setting [21]), 16%. In addition, the “%Inh” value was 0% in [7] (setting [21]); 12% in experiment [8] (setting [21]); 25% in experiment [9] (setting [21]); 0% in experiment [10] (setting [21]); 18% in experiment [11] (setting [21]); 7% in experiment [12]. Moreover, the “%Inh” value in experiment [13] (setting [21]) is listed as 21%; in experiment [14] it was 48%; in experiment [15] it was 21%; in [16] (setting [21]), 2%; in experiment [17], 5%; in experiment [18] (setting [21]), 25%. Further, the entries for the “%Inh” value in [19] (setting [21]) and in experiment [20] (setting [21]) were 4% and 47%, respectively.
For `Cn1ccc2ncnc(Oc3cccc(C(=O)Nc4ccccc4)c3)c21`, the “%Inh” value is reported as 1% in experiment [1] (setting [21]); 0% in experiment [2]; 14% in experiment [3] (setting [21]); 0% in [4]; 0% in [5] (setting [21]); 17% in [6] (setting [21]). Further, the “%Inh” value in experiment [7] (setting [21]) was determined as 8%; in [8] (setting [21]), 8%; in experiment [9] (setting [21]), 0%; in [10] (setting [21]) it was 16%; in experiment [11] (setting [21]), 0%; in experiment [12] it was 0%. The “%Inh” value in experiment [13] (setting [21]) turned out to be 0%; in experiment [14], 0%; in experiment [15] it was 0%; in [16] (setting [21]), 2%; in [17], 2%; in experiment [18] (setting [21]) it was 0%. In addition, the “%Inh” value in [19] (setting [21]) and in experiment [20] (setting [21]) was 0% throughout.
